# High-throughput results from PubChem BioAssay.
# PPC-1+TRAIL kill = kills PPC-1 cancer cells in the presence of TRAIL. PPC-1 cells + TRAIL, ATPLite viability luminescence. cell killing (% activity), % at 4 µM or 5 µM. 220,000 compounds, 0.41% hits;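 active = cell killing above 50% in the first pass at 4 µM, then a duplicate retest at 5 µM averaging 50% or more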;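 note: plate controls were cells with TRAIL plus DMSO for no effect and medium-only wells lacking cells for full effect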
# CF NFkB block = inhibitors of cystic fibrosis induced NF-kB. AID 588850. inhibition, % at 5 µM. KKLEB NF-kB-GFP reporter, PAF-induced, GFP fluorescence overnight. 360,000 compounds, 0.86% hits;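 active = at least 50% inhibition at 5 µM, scaled per plate between neutral and stimulator controls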;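 note: PAF is a Pseudomonas aeruginosa culture filtrate used as stimulus; plate controls were PAF-stimulated DMSO wells for no effect and unstimulated DMSO wells for full effect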
# TRAIL sens C8 = caspase-8 TRAIL sensitization; NB7+C8 cells + TRAIL, ATPlite viability luminescence; inhibition (viability loss, TRAIL sensitization), % at 10 µM; 360,000 compounds, 1% hits;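 active = compounds causing at least 50% loss of cell viability in the single-dose screen, relative to plate controls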
# hiPSC survival = enhancers of human iPSC single-cell survival; hiPSC single-cell survival, ATPlite luminescence; 100% = ROCK inhibitor wells, 0% = DMSO; survival enhancement, % at 20 µM; AID 602274; 360,000 compounds, 0.044% hits; in the data active = survival enhancement above about 18%;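 note: cells exposed to compounds for 16 hours before the ATP read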
# HIF-2a block = HIF-2a inhibition. 786-0 RCC cells HIF-2a reporter, luciferase luminescence, overnight. inhibition, % at 18.8 µM. 360,000 compounds, 0.72% hits;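 active = inhibition of the luminescence signal of 40% or more relative to plate controls, in a single-dose primary screen at 18.75 µM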
# KKLEB tox = counter-screen for CF NF-kB inhibitors: cytotoxicity | activity change (cytotoxicity), % at 5 µM | 360,000 compounds, 0.36% hits | KKLEB CF airway cells viability, ATPlite luminescence, overnight; active compounds read low; cells stimulated with P. aeruginosa culture filtrate;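 active = corrected activity change at or below -50% at 5 µM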
# * hit, by the source's call; . = not tested or not shown. Shown are actives, neighbours in structure and some others; about 2.2% of the full set was active somewhere.
SMILES,PPC-1+TRAIL kill,CF NFkB block,TRAIL sens C8,hiPSC survival,HIF-2a block,KKLEB tox
O=C(N(c1ccccc1)c1ccccc1)N(c1ccccc1)c1ccccc1,19,2,11,0,28,13
Cc1cc(NC(=O)/C=C/c2cccc(Cl)c2)n(-c2nc3ccccc3[nH]2)n1,-2,54*,21,-1,-71,-56*
Cc1ccc(CNC(=O)CCc2c(C)nn(-c3ccc(N4CCOCC4)nn3)c2C)cc1,.,-16,-19,0,-15,15
Oc1ccc(N=Nc2cccc(Cl)c2)cc1C=Nc1ccc(N2CCOCC2)cc1,1,68*,12,-1,-11,-10
O=C(NCc1ccc(Cl)cc1Cl)Nc1nc([C@@H]2O[C@H](CO)[C@@H](O)[C@H](O)[C@H]2O)cs1,.,-1,1,1,-4,-5
CN(C)CCOc1ccc(-c2c(-c3ccccc3)sc3ccccc23)cc1,.,82*,41,-7,24,-89*
COc1ccc(NC(=O)C2CCC(=O)N2C(=O)OCc2ccccc2)cc1 (centres undefined),.,-21,-10,-1,1,4
N/C(CCS(=O)(=O)c1ccc(Cl)cc1)=N\OC(=O)c1ccccc1C(F)(F)F,31,31,55*,1,16,-9
CCc1c(C)sc(NC(=O)c2cc(-c3cc(OC)ccc3OC)on2)c1C#N,9,40,-25,2,16,-70*
Cc1ccc(C(=O)N2CCN(C)CC2)cc1[N+](=O)[O-],.,5,-4,0,7,-4
COc1ccc(OC)c(S(=O)(=O)Nc2ccc(-c3ccc4nncn4n3)cc2)c1,.,30,66*,1,28,-5
O=C(Nc1ccc(Cl)c(Cl)c1)Nc1ccc(N2CCCC2)c(S(=O)(=O)Nc2ccccc2Cl)c1,12,62*,33,2,-21,-54*
c1ccc(-c2c3ccccc3nc3[nH]c4ccccc4c23)cc1,8,-36,4,-3,1,9
Nc1ccc(Cn2ccc3c4c(N)nc(N)nc4ccc32)cc1,.,-48,74*,-4,36,18
COC(=O)CN(C)C(=O)c1cccc(OC2CCN(S(=O)(=O)N(C)C)CC2)c1,.,-3,6,0,6,1
Nc1cccc(-c2nc3ccccc3[nH]2)c1,23,-8,18,-2,-239,-20
CC1(c2nnc(-c3cccc(Cl)c3)o2)CC(c2ccccc2Br)=NO1 (centres undefined),.,-29,3,-1,-13,6
CC12C=CC(=O)C=C1CCC1C2CCC2(C)C(C(=O)CO)CCC12 (centres undefined),.,11,9,0,13,-12
CC(=O)OCC(=O)[C@@]1(O)CC[C@H]2[C@@H]3CCC4=CC(=O)CC[C@]4(C)[C@H]3[C@@H](O)C[C@@]21C,12,64*,-21,4,31,9
COc1nc(-c2ccccc2)ccc1-c1noc(-c2cccnc2)n1,10,1,2,2,-78,10
CN(CC(=O)Nc1ccc(C#N)cc1)Cc1ccc(Cl)cc1,-5,-27,-3,0,8,4
Cc1ccc(NCc2ccccc2F)cc1,6,12,-2,0,-58,4
Cc1cc(C(=O)Nc2sc3c(c2C#N)CCC(C)C3)no1 (centres undefined),33,2,55*,-2,-249,-23
CC(=O)O[C@@H]1C[C@H](c2ccccc2)OC(=O)CCCCC1=O,.,.,8,0,15,.
COc1ccccc1N1CCN(S(=O)(=O)CCNC(=O)c2ccc(Br)o2)CC1,.,0,-6,0,6,7
SMILES,PPC-1+TRAIL kill,CF NFkB block,TRAIL sens C8,hiPSC survival,HIF-2a block,KKLEB tox
O=[N+]([O-])c1ccc(N=Nc2c(Cl)cc(O)cc2Cl)cc1,15,56*,41,-1,-196,-70*
CCOC(=O)C1=CCN(S(=O)(=O)c2ccccc2C)C1c1ccc(Cl)cc1 (centres undefined),.,5,59*,4,14,-1
CC1(c2ccccc2)O[C@@H]2C[C@H]3[C@@H]4CCC5=CC(=O)C=C[C@]5(C)[C@@]4(F)[C@@H](O)C[C@]3(C)[C@]2(C(=O)CO)O1 (some centres undefined),8,72*,33,-1,29,38
CC1=C(SCc2ccccc2)C(=O)c2ccccc2C1=O,.,89*,51*,-1,29,-44
O=C1C(C=NCc2ccco2)=C(O)c2ccccc21,7,-2,-5,-4,-255,-3
Cc1ccc(C(=O)NC2CCCCCCC2)c(Cl)c1,.,-10,61*,0,-30,-4
O=C(COc1ccc(Cl)cc1)Nc1cccc(-c2ccc(N3CCOCC3)nn2)c1,.,-28,59*,0,-83,-2
O=C(/C=C/Nc1ccc(F)cc1)c1ccc(Br)cc1,13,-58,25,-2,-269,8
COc1cccc(-c2nc(-c3ccccn3)no2)c1OC,12,-21,12,-4,-178,5
COC(=O)c1ccc(C(=O)OC)c(NC(=O)CSc2cccc[n+]2[O-])c1,6,6,-25,22*,11,4
CCCCCCN(C(=O)CCl)c1ccccc1,22,85*,96*,-1,18,-68*
Cc1oc2cc3oc(=O)c(CCC(=O)NCCCN4CCOCC4)c(C)c3cc2c1C,.,-7,-10,5,-115,8
Cc1cc(=O)[nH]c(SCC(=O)Nc2ccccc2C)n1,0,-1,2,5,11,24
CCOC(=O)c1cc2ccccc2n1C1CCN(CCc2ccccc2)CC1,.,.,-11,0,4,.
COc1cc2c(cc1OC)C(c1ccccc1)N(C(=O)c1cccc(S(C)(=O)=O)c1)CC2 (centres undefined),.,17,1,1,15,-9
O=C(O)c1nc(-c2ccccc2)n(-c2ccccc2)n1,17,-12,-2,2,10,12
CSc1ccc(NC(=O)Nc2cc(C)ccn2)cc1,33,0,55*,0,-98,-14
CCOc1ccc(C2=Nn3c(nnc3-c3ccco3)SC2)cc1,15,-3,13,-1,-9,-68*
Cc1cc(C)cc(OCc2nc3ncc(Br)cc3[nH]2)c1,.,35,34,-2,18,-50*
O=C(Nc1ccc(OCC(F)(F)C(F)F)c(C(F)(F)F)c1)c1ccccc1O,1,50,58*,1,-177,-51*
NC(=O)C1CCN(C2=C(Cl)C(=O)c3ccccc3C2=O)CC1,-4,11,37,-1,94*,1
